Only some compounds are listed: those with a hit (about 1.9% of all), similar ones and a draw of the others.
A1 inh: inhibitors of the anti-apoptotic protein A1, read as caspase activation | AID 2462 | 0.066% of 330,000 active | caspase activation, % (test concentration not listed) | MEF A1-2A-BIM cells, Caspase-Glo 3/7 luminescence, 3 h; percent of clofoctol response, vehicle zero;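 active = over half of replicate activation scores above 10%, or exactly half above 10 with the replicate mean above 10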
Neddylation inh: blocks human cullin neddylation | TR-FRET cullin neddylation, biochemical | P61081+Q13564 | inhibition, % at 25 µM | 0.58% of 360,000 active; in the data active = inhibition above about 36%
Target sequence (P61081 whole entry, looked up): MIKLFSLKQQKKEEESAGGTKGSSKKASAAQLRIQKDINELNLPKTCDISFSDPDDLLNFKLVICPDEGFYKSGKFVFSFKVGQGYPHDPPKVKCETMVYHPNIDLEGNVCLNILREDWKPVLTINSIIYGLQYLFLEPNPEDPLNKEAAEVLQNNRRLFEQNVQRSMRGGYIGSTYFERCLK
Target sequence (Q13564 whole entry, looked up): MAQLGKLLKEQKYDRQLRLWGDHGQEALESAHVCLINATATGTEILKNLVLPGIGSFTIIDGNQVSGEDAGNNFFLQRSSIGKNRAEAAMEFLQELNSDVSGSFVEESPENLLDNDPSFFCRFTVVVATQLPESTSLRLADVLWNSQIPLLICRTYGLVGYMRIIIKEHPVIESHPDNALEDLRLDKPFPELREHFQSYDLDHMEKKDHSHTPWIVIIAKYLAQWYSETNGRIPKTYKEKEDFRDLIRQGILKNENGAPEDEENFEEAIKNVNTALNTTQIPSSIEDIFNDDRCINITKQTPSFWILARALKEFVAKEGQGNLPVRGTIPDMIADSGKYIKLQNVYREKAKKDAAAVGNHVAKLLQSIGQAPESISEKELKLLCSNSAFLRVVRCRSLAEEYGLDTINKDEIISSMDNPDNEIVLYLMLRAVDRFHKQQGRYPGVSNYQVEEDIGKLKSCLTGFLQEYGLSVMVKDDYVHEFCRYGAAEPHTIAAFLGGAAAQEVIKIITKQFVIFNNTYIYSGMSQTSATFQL
Vif inh: HIV Vif inhibition. HEK293T cells, Vif self-association by quenched fluorescence, imaging, 24 h. inhibition, % at 7.49 µM. 0.35% of 340,000 active. AID 602346; in the data active = inhibition above about 50%, passing the limit was not always enough
GSIS activator: GLuc luminescence reporter in INS-1E cells, primary screen for activators of glucose-dependent secretion of insulin. INS-1E GLuc reporter insulin secretion, 2-3 h. activation, % at 16.6 µM. 0.61% of 370,000 active. AID 743287;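 active = lowest replicate activation of at least 40%, so every replicate reaches that level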;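 also: 0% = median of neutral control wells and 100% = median of IBMX positive control wells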
dFosB act-1: activators of mouse delta FosB homodimer. 0.99% of 340,000 active. purified delta FosB, TAMRA-CDK5 oligo fluorescence polarization; percent of positive-control signal above neutral wells. activation, % at 25 µM. P13346;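 active = mean activation above about 17%, with every replicate also reaching it, limit read from the data, passing the limit was not always enough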
dFosB act-2: enhances mouse delta FosB homodimer binding to DNA; shares compounds with dFosB act-1; purified delta FosB, TAMRA-CDK5 oligo fluorescence polarization; normalised: neutral wells 0, positive control 100; activation, % at 24.9 µM; 2,400 tested, under 10 active; AID 588690;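 active = highest replicate activation at or above 34% and every replicate reaching that threshold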;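 also: higher polarization means more probe DNA bound by delta FosB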
Numbers without * were called inactive; u = inconclusive; x = no result given.

SMILES | A1 inh | Neddylation inh | Vif inh | GSIS activator | dFosB act-1 | dFosB act-2
CCN(CC)Cc1cc2[nH]c3c4ccc(Cl)cc4ncc3c2cc1OC | x | 8 | x | 12 | 24* | 6
COc1ccccc1-c1cn(CC[C@@H]2CC[C@@H](NS(=O)(=O)c3ccccc3C)[C@H](CO)O2)nn1 | x | x | x | -21 | x | x
CCN(CC)CCN(C(=O)CCS(=O)(=O)c1ccccc1)c1nc2cc(C)cc(C)c2s1 | 0 | 9 | -4 | -5 | 43* | 6
C=C1C(=O)O[C@H]2C[C@]3(C)C([C@@H](OC(=O)/C(C)=C/C)[C@H]12)[C@](C)(O)CC[C@H]3O (stereo partly drawn) | 0 | 4 | 11 | 12 | -5 | x
C[C@@H]1CN([C@@H](C)CO)C(=O)c2cc(NC(=O)Nc3ccc4c(c3)OCO4)ccc2O[C@@H](C)CCCCO[C@H]1CN(C)Cc1ccncc1 | x | x | x | -22 | x | x
COc1ccc(CCn2c(=N)c(C(=O)NCCN3CCOCC3)cc3c(=O)n4cccc(C)c4nc32)cc1OC | 2 | -24 | 9 | 0 | 22* | 0
CN(C)CC(=O)Nc1ccc2c(c1)[C@H]1C[C@@H](CC(=O)N3CCCCC3)O[C@H](CO)[C@H]1O2 | x | x | x | -2 | x | x
Cc1nn(-c2ccccc2)c(C)c1N | 0 | -1 | 8 | -1 | 0 | x
O=C(C1CCC1)N1C[C@H]2[C@@H](c3ccccc31)[C@H](CO)N2S(=O)(=O)c1ccccc1 | x | x | x | 14 | x | x
Cc1ccc(C(Sc2ccccc2)C(Cn2cncn2)C(=O)c2ccccc2)cc1 (stereo not drawn) | -1 | -4 | -9 | x | 24* | 0
COc1ccc(Br)cc1-c1noc(-c2ccccc2)n1 | 0 | -12 | 30 | x | 27* | u
CCc1ccc(Nc2n[n+](-c3ccccc3)c(-c3ccc(OCc4ccccc4)cc3)s2)cc1 | -1 | -421 | 1 | 6 | 2 | x
Cc1cc2oc(C(=O)Nc3ccc(S(=O)(=O)Nc4nccs4)cc3)cc(=O)c2cc1Cl | 0 | -3 | 4 | 34 | 37* | 1
C[C@@H]1CN([C@H](C)CO)C(=O)c2cc(C3=CCCCC3)cnc2O[C@@H]1CN(C)C(=O)c1ccncc1 | x | x | x | 6 | x | x
CC(C)NC(=O)N(C)C[C@H]1Oc2ncc(C#Cc3ccccc3F)cc2C(=O)N([C@@H](C)CO)C[C@@H]1C | x | x | x | 1 | x | x
Cc1cccc(C)c1NC(=O)c1cc2c(=O)c3ccccc3oc2nc1C(F)(F)F | x | -34 | -17 | x | 50* | -10
Cc1ccc(OCC(=O)Nc2ccc(-c3nc4ncccc4o3)cc2)c(C)c1 | 1 | x | x | x | 73* | 0
COc1ccc(NC(=O)N(C)C[C@@H]2OCCCC[C@@H](C)Oc3ccc(NC(=O)c4ccccc4)cc3C(=O)N([C@H](C)CO)C[C@@H]2C)cc1 | x | x | x | 1 | x | x
O=S(=O)(c1ccc(Br)cc1)N1CCN(c2ccc3nnc(-c4ccccc4)n3n2)CC1 | 0 | -218 | 13 | -3 | 38* | 0
CCOc1ccc(C(C(=O)NCC2CCCO2)N(C(=O)c2snc(C(N)=O)c2N)c2cccc(F)c2)cc1 (stereo not drawn) | 0 | x | 7 | 3 | -11 | x
CCOC(=O)c1nn(-c2ccccc2)c(=O)cc1OCC(=O)Nc1cc(C)ccc1OC | 0 | -140 | 3 | 30 | 23* | 5
C#CCOCCOCCOCCNc1nc(N2CCN(C(=O)[C@H](CCCCN)n3cc([C@@H](N)C(C)CC)nn3)CC2)nc(N2CCN(C(=O)[C@H](CCCCN)n3cc([C@@H](N)CC(C)C)nn3)CC2)n1 (stereo partly drawn) | 1 | -8 | 6 | 3 | 28* | u
Cc1csc(SCC(=O)Nc2ccccc2C)n1 | -1 | -7 | 4 | -6 | -11 | x
Cc1cc(C)n2nc(-c3ccc(Br)cc3)cc2n1 | -1 | -26 | -2 | 0 | -18 | x
Cc1cc(Nc2ccc3c(c2)OCCO3)c2cccc(C)c2n1 | 0 | -6 | 1 | 37 | 31* | 6
SMILES | A1 inh | Neddylation inh | Vif inh | GSIS activator | dFosB act-1 | dFosB act-2
O=c1[nH]c(/C=C/c2ccc(OC(F)F)cc2)nc2c1cnn2-c1ccccc1 | -1 | x | -4 | 85* | 65* | 1
CCOc1ccc(N=Cc2c(O)c3ccccc3oc2=O)cc1 | -9 | 0 | -18 | 31 | 0 | x
C[C@@H]1CN([C@H](C)CO)S(=O)(=O)c2ccc(C#CC3CC3)cc2O[C@H]1CN(C)Cc1cncnc1 | x | x | x | -5 | x | x
C[C@H]1CN([C@@H](C)CO)C(=O)c2cccc(NS(C)(=O)=O)c2O[C@H]1CN(C)CC1CC1 | x | x | x | 18 | x | x
CCC(C)NC(=O)c1c(N)n(/N=C/c2cccnc2)c2nc3ccccc3nc12 (stereo not drawn) | 0 | x | 0 | x | -4 | x
COc1ccc(C(=O)Nc2nnc(S(=O)(=O)N(C)Cc3ccc(F)cc3)s2)cc1OC | 0 | -19 | 14 | -2 | 23* | 5
CC(=O)Nc1ccc(-c2cc(-c3ccc(NC(C)=O)cc3)nc(-c3ccc(NC(C)=O)cc3)n2)cc1 | 0 | -4 | -14 | 4 | 54* | 0
CC1Nc2ncnc(N3CCc4ccccc4C3)c2N(Cc2ccc(Br)cc2)C1=O (stereo not drawn) | -1 | -4 | -4 | -14 | 51* | -1
CC(=O)Nc1ccc(NC(=O)C(C)OC(=O)c2cccc(S(=O)(=O)N3CCCCC3)c2)cc1 (stereo not drawn) | -1 | -7 | -13 | 4 | 32* | -4
Nc1nc(SCC(=O)NCC2CCCO2)[nH]c(=O)c1NC(=O)c1ccc(F)c(F)c1 (stereo not drawn) | 0 | 6 | 7 | 2 | 0 | x
Cc1ccccc1COc1cccc(/C=N/NC(=O)c2nnn(-c3nonc3N)c2C)c1 | 1 | 3 | 0 | 8 | 24* | 0
O=C(COC(=O)c1ccccc1NC(=O)c1ccccc1)c1ccc([N+](=O)[O-])cc1 | 0 | -17 | 3 | x | -8 | x
O=C(OCC(=O)c1ccc(Cl)cc1Cl)c1ccc2c(c1)C(=O)N(c1cccc3ncccc13)C2=O | -1 | -94 | 2 | x | 7 | x
COc1ccc(-c2[nH]ncc2/C=N/NC(=O)c2ccncc2)c(OC)c1 | 0 | -8 | 16 | 12 | 19* | 0
COc1ccc(CCNC(=O)CCN2C(=O)COc3ccc(C)cc32)cc1OC | 0 | -3 | -7 | x | -7 | x
CNC[C@@H]1Oc2ncc(C3=CCCC3)cc2C(=O)N([C@H](C)CO)C[C@@H]1C | x | x | x | 4 | x | x
O=C(CC(NC(=O)c1ccccc1Cl)c1ccccc1)NCCc1ccc(Cl)cc1 (stereo not drawn) | 0 | 0 | 2 | 5 | 25* | 0
CCN(CC)CCNC(=S)Nc1ccc2nc(N3CCCC3)cc(C)c2c1 | 1 | 28 | 2 | 14 | 32* | 1
Cc1ccccc1-c1ccc2c(c1)O[C@H](CN(C)C(=O)Nc1ccc(F)cc1)[C@H](C)CN([C@@H](C)CO)S2(=O)=O | x | x | x | -18 | x | x
COc1ccc(S(=O)(=O)Nc2ccc3c(c2)C(=O)N([C@@H](C)CO)C[C@H](C)[C@H](CN(C)C(=O)NC2CCCCC2)OCCCC[C@@H](C)O3)cc1 | x | x | x | -21 | x | x
N#C/C(=C\c1cn(Cc2ccccc2F)c2ccccc12)C(=O)NCc1ccco1 | -1 | x | 2 | 56* | 24* | 4
CC1CCc2nc(N)c(C#N)c(-c3cccnc3)c2C1 (stereo not drawn) | -1 | 30 | -10 | 16 | -8 | x
